Data as given in PubChem BioAssay.

target: Carbonic anhydrase 2 (Homo sapiens) (UniProt P00918); test: compounds binding carbonic anhydrase 2 – biochemical, small-molecule microarray, Alexa647-labelled CAII, profiling panel (AID 1122); settings: CAII-A647 binding fluorescence, higher = more signal

Structure (SMILES) | composite z-score
COCCOC(=O)N1C(=O)[C@@]2(c3ccccc31)[C@H](c1ccc(O)cc1)N1[C@H](c3ccccc3)[C@H](c3ccccc3)OC(=O)[C@H]1[C@@H]2C(=O)Nc1nc2ccccc2s1 | 0.498
NC(=O)NCC#Cc1ccc2c(c1)[C@]1(C(=O)N2)[C@H](C(=O)Nc2nc3ccccc3s2)[C@H]2C(=O)O[C@H](c3ccccc3)[C@H](c3ccccc3)N2[C@@H]1c1ccccc1OCCO | 0.39
COCCOC(=O)N1C(=O)[C@@]2(c3ccccc31)[C@H](c1ccccc1OCCO)N1[C@H](c3ccccc3)[C@H](c3ccccc3)OC(=O)[C@H]1[C@@H]2C(=O)N1CCN(c2ncccn2)CC1 | 0.521
COC(=O)[C@@]1(Cc2ccc(F)cc2)[C@H]2c3cc(C(=O)N4CCCC4)n(CCCNc4ncc(C(F)(F)F)cc4Cl)c3C[C@H]2CN1C(=O)c1ccccc1 | 0.728
CC(C)C[C@@H]1NC(=O)[C@@H]2C[C@H](C(=O)NCc3ccc(F)cc3)[C@H](c3cccc(OCCO)c3)N2C1=O | 0.549
C=CCC(OC(C)=O)[C@@H]1[C@@H](N(Cc2cc3ccccc3o2)C(=O)c2cccc3ccccc23)c2cc(OCCCO)ccc2N1C(=O)c1ccc(-c2ccccc2)cc1 (stereo partly specified) | -0.0159
C#C[C@H](O[Si](C#Cc1ccc(Oc2ccccc2)cc1)(C(C)C)C(C)C)c1ccccc1 | 0.695
O=C1N[C@@H](Cc2ccccc2)C(=O)N2[C@@H]1C[C@@H](C(=O)O)[C@H]2c1cccc(OCCO)c1 | 0.733
COCCCNC(=O)[C@@]1(C)c2ccccc2C(=O)N(C(C)C)[C@H]1c1ccc(CO)cc1 | 0.693
C=CCN1C(=O)[C@@]2(Cc3ccccc31)N=C(c1ccc(OCCCO)cc1)O[C@H]2c1ccccc1 | 0.401
CN(C)CCCCCCNC(=O)[C@H]1C[C@H]2C(=O)N[C@@H](CCCCN)C(=O)N2[C@H]1c1cccc(OCCO)c1 | 0.773
COc1cc2c(cc1OC)CN(C(=O)[C@H]1[C@@H]3C(=O)O[C@@H](c4ccccc4)[C@@H](c4ccccc4)N3[C@@H](c3ccc(O)cc3)[C@]13C(=O)Nc1ccccc13)CC2 | 0.402
C=CC1(C(=O)OC)CC=C(C(=O)OC)CC1 (stereo unspecified) | 0.613
CCCC=C(CCC)[C@@H](NC(=O)c1cccs1)c1ccc(C(F)(F)F)cc1 | 0.173
C=CCNC(=O)[C@@H]1[C@H]2C(=O)O[C@H](c3ccccc3)[C@H](c3ccccc3)N2[C@H](c2ccccc2OCCO)[C@@]12C(=O)N(C(=O)OCCOC)c1ccccc12 | 0.395
COC(=O)C[C@H]1O[C@]2(C(=O)N(C)c3ccccc32)[C@@H](C)[C@@H]1[Si](C)(C)F | 0.224
C=CCOC(=O)[C@@H]1[C@H]2C(=O)O[C@H](c3ccccc3)[C@H](c3ccccc3)N2[C@H](c2ccc(OCCOC(=O)[C@@H]3C[C@@H]4C(=O)NCC(=O)N4[C@@H]3c3ccc(O)cc3)cc2)[C@@]12C(=O)Nc1ccc(I)cc12 | 0.617
COc1ccc(CCNC(=O)[C@@]2(C)c3ccccc3C(=O)N(C(C)C)[C@H]2c2ccc(CO)cc2)cc1 | 0.578
C=C(CC1([C@@H](NP(=O)(c2ccccc2)c2ccccc2)[C@H]2C[C@@H]2CCCC)CC1)c1ccccc1 | 0.252
COC(=O)[C@H](Cc1ccccc1)N1CC2=C[C@@H](C3CC3)n3c(=O)n(C)c(=O)n3[C@H]2[C@@H]1[C@@H](O)Cc1ccccc1 | 0.298
C=C(/C(=C/C[C@H](OC(C)=O)c1ccc(CO)o1)c1cc(C(=O)OC)ccc1OC)C(C)C | 0.646
[N-]=[N+]=Nc1ccccc1[C@H]1OC(c2ccc(OCCCO)cc2)=N[C@@]1(CCS(=O)(=O)c1ccccc1)C(N)=O | 0.795
COc1cc2c(cc1OC)CN(C(=O)[C@@H]1[C@H]3C(=O)O[C@H](c4ccccc4)[C@H](c4ccccc4)N3[C@H](c3ccccc3OCCO)[C@@]13C(=O)Nc1ccc(C#CCCO)cc13)CC2 | 0.402
C[N+](C)(C)CCCCNC(=O)[C@@H]1C[C@@H]2C(=O)N[C@@H](Cc3ccccc3)C(=O)N2[C@@H]1c1cccc(OCCO)c1 | 0.66
COCCOC(=O)N1C(=O)[C@@]2(c3cc(C#CCC(C(=O)OC)C(=O)OC)ccc31)[C@H](C(=O)Nc1nc3ccccc3s1)[C@H]1C(=O)O[C@H](c3ccccc3)[C@H](c3ccccc3)N1[C@@H]2c1ccccc1OCCO | 0.559
CCC[C@@H]1C[C@@]1(CCC)[C@@H](NS(=O)(=O)c1cccc2cccnc12)c1ccc(Cl)cc1 | 0.457
